Source: PubChem (Broad Institute)
Most compounds without a hit are left out; they make up all but 1.8% or so of the library.
MLL AF4-AF9 inh: inhibitors of AF4 peptide binding to AF9, primary screen, biochemical, AlphaScreen, biotin-AF4 peptide, FLAG-AF9, single point | inhibition, % at 10 µM | 350,000 compounds, 0.47% hits | Protein AF-9 (Homo sapiens), P42568;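 active = every replicate reaching a set inhibition limit, whatever the replicate mean, cut at about 25% in these data; inconclusive = mean inhibition reaches that limit but some replicates miss it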;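 also: 0% = plate neutral control median and 100% = total signal loss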
PDI turbidity: inhibitors of human PDI, primary screen, biochemical, turbidity, single point, plate reader; Protein disulfide-isomerase (Homo sapiens), P07237; 350,000 compounds, 0.052% hits; inhibition, % at 10 µM; PDI insulin aggregation turbidity, A650, 90 min;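 active = mean inhibition across replicates of 30% or more, whatever share of single replicates reach that level; inconclusive = mean inhibition below 30% while every single replicate reaches 30%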
ERAP1 HTS inh: human ERAP1 aminopeptidase inhibitors, primary screen, biochemical, single point, plate reader; recombinant ERAP1, Leu-AMC fluorescence, 60 min; inhibition, % at 10.7 µM; 340,000 compounds, 0.15% hits;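 active = mean replicate inhibition of at least 30%, or all replicates individually reaching that 30% level; inactive = mean below 30% and not every replicate reaching it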;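 also: 0% = neutral control wells and 100% = L-leucinethiol positive control wells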
DENV2 CPE rescue: inhibitors of DENV2 cytopathic effect, primary screen, cell-based, plate reader, single concentration | CPE inhibition, % at 9.99 µM | 350,000 compounds, 1.7% hits | DENV2-infected cells, cytopathic effect rescue; in the data active = CPE inhibition above about 20%, passing the limit was not always enough; inconclusive = no clear call, values can overlap the other calls; tested in BHK-21 cells;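 also: 0% = median of neutral control wells and 100% = median of positive control wells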
ERp5 block: inhibitors of ERp5-driven insulin aggregation, primary screen, biochemical, turbidity, absorbance 650 nm, single point; 350,000 compounds, 0.05% hits; 90 min; inhibition, % at 9.99 µM; Protein disulfide-isomerase A6 (Homo sapiens), Q15084;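 active = mean replicate inhibition above about 25%, with every replicate also reaching it, limit read from the data, passing the limit was not always enough; inconclusive = only one of those two criteria met; inactive = neither criterion met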
Starred values were filed as active, the others as inactive; ? = inconclusive; / = not tested or not shown; ! = not confirmed by another sample.

SMILES	MLL AF4-AF9 inh	PDI turbidity	ERAP1 HTS inh	DENV2 CPE rescue	ERp5 block
CN(C)CCCNC(=O)C[C@H]1C[C@H](C(=O)N2CCOCC2)[C@@]2(CCC3CCCC3)c3[nH]c4cc(-c5ccco5)ccc4c3CCN2C1=O	41*	13	/	-2	11
C[C@H](CO)N1C[C@H](C)[C@H](CN(C)S(=O)(=O)c2ccc(F)cc2)OCCCC[C@H](C)Oc2ccc(NC(=O)c3ccccc3)cc2C1=O	1	/	1	28*	2
CCOC(=O)c1sc(/N=C/N(C)C)nc1C	3	8	0	40*	1
O=C(C[C@H]1CC[C@@H]2[C@H](COC[C@@H](O)CN2Cc2nccs2)O1)NCc1ccc(Oc2ccccc2)cc1	2	/	-2	6	1
CCCCn1c(N)c(N(CCOC)C(=O)C2CCCN(C(=O)c3ccc(Cl)cc3)C2)c(=O)[nH]c1=O (stereo unspecified)	0	-3	62*	17	2
CCCNC(=O)[C@H]1[C@H](CO)[C@H]2Cn3c(cccc3=O)[C@H]2N1CCC(F)(F)F	0	/	2	2	4
Cc1ccc(S(=O)(=O)N2C[C@@H](O)COC[C@H]3O[C@H](CC(=O)NCC4CCCCC4)CC[C@@H]32)cc1	30*	/	2	9	3
C[C@@H]1CN([C@H](C)CO)C(=O)c2cc(N(C)C)ccc2O[C@@H]1CN(C)Cc1ccc(Cl)c(Cl)c1	28*	/	1	-6	0
O=C(NCCN1CCOCC1)c1ccc2c(c1)N(Cc1ccc(F)cc1)C(=O)CS2	2	-2	5	64*	?
C[C@H]1CN([C@@H](C)CO)C(=O)Cc2cc(NS(=O)(=O)c3ccc(Cl)cc3)ccc2O[C@H]1CN(C)C(=O)NC1CCCCC1	-2	/	-1	32*	6
Cc1noc(C)c1S(=O)(=O)Nc1ccc2c(c1)C(=O)N([C@H](C)CO)C[C@H](C)[C@H](CN(C)S(=O)(=O)c1cn(C)cn1)O2	1	/	1	-6	-5
C[C@@H]1CN([C@@H](C)CO)C(=O)c2cc(NS(C)(=O)=O)ccc2O[C@@H](C)CCCCO[C@@H]1CN(C)Cc1ccc2c(c1)OCO2	1	/	0	16	-7
COc1ccc(S(=O)(=O)Nc2ccc3c(c2)C(=O)N([C@H](C)CO)C[C@H](C)[C@@H](CN(C)Cc2ccc4c(c2)OCO4)OCCCC[C@H](C)O3)cc1	2	/	-4	30*	-6
C[C@@H]1CN([C@H](C)CO)C(=O)c2cc(NS(=O)(=O)c3ccc(Cl)cc3)ccc2O[C@@H](C)CCCCO[C@@H]1CN(C)S(C)(=O)=O	-3	/	-3	-3	-4
Nc1ccc(C(=O)O)c(O)c1	9	3	1	1	-1
COc1ccccc1C#Cc1ccc2c(c1)[C@@H]1[C@@H](CCN1C(=O)c1ccc(F)cc1)[C@@H](CO)N2	-1	/	-1	2	6
CCCC(=O)N1CC2(CCN(Cc3cccnc3)CC2)c2c([nH]c3cc(OC)ccc23)[C@H]1CO	/	/	/	18	/
C[C@H](CO)N1C[C@H](C)[C@H](CN(C)C(=O)CCCN(C)C)OCCCC[C@H](C)Oc2ccc(NS(=O)(=O)c3cccs3)cc2C1=O	-4	/	1	55*	-1
C[C@@H]1CN([C@H](C)CO)C(=O)c2ccccc2-c2ccccc2CO[C@H]1CN(C)C(=O)c1cc(Cl)cc(Cl)c1	7	/	1	29*	-1
Cc1ccc(S(=O)(=O)N2CCC(C(=O)Nc3ccc(S(=O)(=O)N4CCCC4)cc3)CC2)cc1	-42	32*	3	6	-7
CN1C(=O)N[C@@H]2c3ccccc3O[C@@]1(C)[C@@H]2COC(=O)c1ccc([N+](=O)[O-])cc1	1	/	1	38*	-1
O=C(C[C@@H]1C[C@H]2c3cc(NC(=O)C4CCC4)ccc3O[C@H]2[C@H](CO)O1)NCc1cccnc1	-12	/	/	1	-5
CCCNC(=O)C[C@@H]1C[C@@H]2c3cc(NC(=O)CC4CC4)ccc3O[C@@H]2[C@H](CO)O1	0	/	0	4	-5
CC(=O)N(C)C[C@@H]1Oc2cc(-c3ccncc3)ccc2S(=O)(=O)N([C@H](C)CO)C[C@@H]1C	-2	/	3	29*	-4
CCC(=O)N(C)C[C@@H]1Oc2cc(-c3ccc(OC)cc3)ccc2S(=O)(=O)N([C@H](C)CO)C[C@H]1C	-1	/	-3	-11	-3
SMILES	MLL AF4-AF9 inh	PDI turbidity	ERAP1 HTS inh	DENV2 CPE rescue	ERp5 block
C[C@@H]1CCCCO[C@H](CN(C)C(=O)C2CCCCC2)[C@@H](C)CN([C@@H](C)CO)C(=O)c2cc(NC(=O)Nc3cccc4ccccc34)ccc2O1	0	/	-3	26*	9
O=C([C@@H]1[C@@H](CO)[C@@H]2Cn3c(cccc3=O)[C@H]1N2Cc1ccccc1)N1CCCCC1	0	/	1	50*	-1
COC(=O)N/N=C/c1cc(C)n(-c2cccc3ccccc23)c1C	/	-4	/	/	/
C[C@@H]1CN([C@H](C)CO)C(=O)c2cccc(NS(C)(=O)=O)c2O[C@H]1CN(C)C(=O)Nc1ccccc1	-3	/	1	-1	-3
COCC(=O)N[C@@H]1CC[C@@H](CC(=O)NCc2ccccc2OC)O[C@@H]1CO	-13	/	4	-4	-4
CNC(=O)C[C@H]1CC[C@@H]2[C@H](COc3ccc(NC(=O)c4cccs4)cc3C(=O)N2C)O1	/	/	/	2	/
CO[C@@H]1CN(C)C(=O)c2cc(NC(=O)CC(F)(F)F)ccc2OC[C@H](C)N(C(=O)C2CCOCC2)C[C@@H]1C	-4	/	0	26*	5
Cn1c(NC(=O)C2CC2)cc(=O)n(C)c1=O	49*	-9	-1	10	-7
O=C(Nc1ccc2c(c1)OCCO2)C(c1ccncc1)n1c(=O)c(-c2ccco2)nc2ccccc21 (stereo unspecified)	8	/	-4	17	1
O=C(Cc1ccc2c(c1)OCO2)NN=Cc1ccc([N+](=O)[O-])o1	-5	3	-4	61*	-1
COc1ccc(CN(C)C[C@H]2OCCCC[C@@H](C)Oc3ccc(NC(=O)Nc4ccc5c(c4)OCO5)cc3C(=O)N([C@@H](C)CO)C[C@@H]2C)cc1	28*	/	-2	-4	4
CN(C)c1ccc(CN(CC2CCCO2)C(=O)c2cc3ccccc3o2)cc1 (stereo unspecified)	26*	1	0	12	3
N#Cc1ccc(-c2ccc3c(c2)[C@H]2[C@H](CCN2C(=O)C2CCC2)[C@H](CO)N3)cc1	-16	/	0	35*	1
CCCN1[C@@H]2c3ccc(C4=CCCCC4)c(=O)n3C[C@@H]2[C@@H](CO)[C@@H]1C(=O)OC	0	/	-2	2	-12
C=C1N(C)c2cc([N+](=O)[O-])c(N)cc2C1(C)C	47*	3	3	-6	-3
COc1ccccc1N1CC(C(=O)Nc2nnc(SCc3ccccn3)s2)CC1=O (stereo unspecified)	/	13	/	/	/
O=C(O)/C=C/c1cccc(OCc2ccccc2)c1	-1	-1	-2	8	-1
